Rce1 inhib: yeast Rce1p protease inhibitors, primary screen, biochemical, fluorescence, cell-free homogeneous; calls only; hit rate 0.27% among 290,000; AID 2563, 2010; CAAX prenyl protease 2 (Saccharomyces cerevisiae (strain ATCC 204508 / S288c)), Q03530; yeast membranes, quenched prenylated peptide cleavage fluorescence;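 active = fall in fluorescence gain of 50% or more versus controls, with final raw signal at or below 3038400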;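 note: plate controls were neutral control wells for no effect and wells lacking membranes for full effect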
PLC-beta3 inh: human PLC-beta3 inhibitors, primary screen, biochemical, fluorescence; 1-phosphatidylinositol 4,5-bisphosphate phosphodiesterase beta-3 (Homo sapiens), Q01970; Purified PLC-beta3, fluorogenic substrate; inhibition, % at 12.2 µM; hit rate 0.18% among 370,000;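 note: 0% = median of compound wells on plate and 100% = full blocker control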
PLC-gamma1 inh: PLC-gamma1 enzyme inhibitors, primary screen, biochemical, fluorescence, purified enzyme. 1-phosphatidylinositol 4,5-bisphosphate phosphodiesterase gamma-1 (Homo sapiens), P19174. fluorogenic substrate. inhibition, % at 12.2 µM. hit rate 0.84% among 370,000. AID 720700, 2013; in the data active = inhibition above about 9.5%
Target sequence (P19174 whole entry, looked up): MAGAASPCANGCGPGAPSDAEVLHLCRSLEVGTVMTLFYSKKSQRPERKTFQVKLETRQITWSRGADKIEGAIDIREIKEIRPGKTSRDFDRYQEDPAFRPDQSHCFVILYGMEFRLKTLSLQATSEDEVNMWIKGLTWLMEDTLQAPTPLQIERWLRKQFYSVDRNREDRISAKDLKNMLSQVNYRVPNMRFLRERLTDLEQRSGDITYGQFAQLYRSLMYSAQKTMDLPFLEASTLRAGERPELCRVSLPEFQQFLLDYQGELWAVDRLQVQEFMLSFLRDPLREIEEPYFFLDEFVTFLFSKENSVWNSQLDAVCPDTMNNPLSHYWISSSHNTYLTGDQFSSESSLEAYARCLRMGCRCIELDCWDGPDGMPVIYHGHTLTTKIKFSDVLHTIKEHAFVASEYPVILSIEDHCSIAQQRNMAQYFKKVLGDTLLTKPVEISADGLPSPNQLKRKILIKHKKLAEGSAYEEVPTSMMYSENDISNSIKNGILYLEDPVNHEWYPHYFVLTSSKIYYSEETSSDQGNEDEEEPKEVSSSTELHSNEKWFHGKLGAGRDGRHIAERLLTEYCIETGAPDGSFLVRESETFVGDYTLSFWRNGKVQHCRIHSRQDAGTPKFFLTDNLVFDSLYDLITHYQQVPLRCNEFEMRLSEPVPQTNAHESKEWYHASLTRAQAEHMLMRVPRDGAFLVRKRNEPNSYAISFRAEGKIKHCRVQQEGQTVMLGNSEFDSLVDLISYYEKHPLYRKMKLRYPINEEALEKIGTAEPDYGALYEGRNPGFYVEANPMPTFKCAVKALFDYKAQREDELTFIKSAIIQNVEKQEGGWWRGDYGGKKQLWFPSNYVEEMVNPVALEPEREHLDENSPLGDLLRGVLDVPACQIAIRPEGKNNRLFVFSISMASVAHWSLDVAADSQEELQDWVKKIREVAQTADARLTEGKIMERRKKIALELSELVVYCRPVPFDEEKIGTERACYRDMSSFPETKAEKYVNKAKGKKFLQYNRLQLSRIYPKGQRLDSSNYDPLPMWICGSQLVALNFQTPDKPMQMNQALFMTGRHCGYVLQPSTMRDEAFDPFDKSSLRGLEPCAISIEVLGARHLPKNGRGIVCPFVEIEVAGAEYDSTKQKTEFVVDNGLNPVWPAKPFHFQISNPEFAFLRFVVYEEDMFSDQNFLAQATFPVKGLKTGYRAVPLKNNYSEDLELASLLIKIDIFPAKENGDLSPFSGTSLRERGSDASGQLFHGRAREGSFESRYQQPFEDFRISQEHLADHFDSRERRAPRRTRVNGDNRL
PfM18AAP inh: PfM18AAP inhibitors, malaria aminopeptidase, primary screen, biochemical, QFRET, recombinant enzyme | M18 aspartyl aminopeptidase (Plasmodium falciparum 3D7) | H-Glu-NHMec fluorogenic cleavage | inhibition, % at 7.35 µM | hit rate 1.2% among 290,000;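 active = inhibition above the campaign mean inhibition over all tested compounds plus 3 SD, cut at about 28% in these data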;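 note: 0% = plate median of test compound wells and 100% = 2 mM ZnCl2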
GC-A act: GC-A stimulated cGMP production enhancers – HEK293 GC-A cells, cGMP TR-FRET, EC30 ANP, primary screen | activation, % at 10 µM | 0% at EC30 ANP, 100% saturating ANP | Atrial natriuretic peptide receptor 1 (Homo sapiens), P16066 | AID 1671463, 2021 | hit rate 0.14% among 370,000; in the data active = activation above about 40%
GC-B act: human GC-B receptor activators, primary screen, HEK293 GC-B cells, cGMP TR-FRET, EC30 CNP; hit rate 0.11% among 370,000; activation, % at 10 µM; Atrial natriuretic peptide receptor 2 (Homo sapiens), P20594; 0% at EC30 CNP, 100% saturating CNP;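 active = activation at 10 µM reaching about 35% in either raw or pattern-adjusted values, limit read from the data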
PLCg1 ctr: PLC-gamma1 enzyme inhibitors, counter-screen for PLC-beta3 inhibitor project, biochemical, fluorescence; shares compounds with PLC-gamma1 inh; purified PLC-gamma1, fluorogenic substrate; inhibition, % at 12.3 µM; hit rate 3.1% among 3,300; in the data active = inhibition above about 9.5%
PLCbeta3 conf: PLC-beta3 inhibitor confirmation, biochemical, fluorescence, purified enzyme; shares compounds with PLC-gamma1 inh; fluorogenic substrate fluorescence; inhibition, % at 12.3 µM; hit rate 1% among 3,300
Active calls of the source: *. The list is not random: actives were taken first. Their share in the collection is about 2.2%. Cut-off read from the data, not from the text of the source, unless noted: active = inhibition above about 11%; inactive = the rest.

What do the screens show for `O=C(CN1CCC(n2nnc3cc(C(F)(F)F)ccc32)CC1)N1CCc2ccccc21`?
Rce1 inhib: inactive; PLC-beta3 inh: 7.0; PLC-gamma1 inh: 13.4*; PfM18AAP inh: -5.4; GC-A act: -2.1; GC-B act: 1.2; PLCg1 ctr: -5.6; PLCbeta3 conf: -1.6

Results for O=C(C1CCCN(Cc2ccc(Br)cc2)C1)N1CCCCC1 (stereo not drawn) ?
Rce1 inhib: inactive; PLC-beta3 inh: 2.7; PLC-gamma1 inh: 13.2*; PfM18AAP inh: -10.2; GC-A act: -1.2; GC-B act: 5.3; PLCg1 ctr: -5.2; PLCbeta3 conf: -1.7

What do the screens show for `COc1cccc(/C=N/Nc2nc(N3CCCC3)nc(N3CCCC3)n2)c1O`?
Rce1 inhib: inactive; PLC-beta3 inh: -3.3; PLC-gamma1 inh: -7.2; PfM18AAP inh: 5.1

Results for O=C(NC(=S)N1CCc2ccccc21)c1ccccc1Br ?
Rce1 inhib: inactive; PLC-beta3 inh: 4.8; PLC-gamma1 inh: 11.1*; PfM18AAP inh: 7.0; GC-A act: 4.1; GC-B act: -2.9; PLCg1 ctr: -2.9; PLCbeta3 conf: 4.3

Results for CC1(C(=O)Nc2ccc(F)cc2F)CCN1C(=O)Cc1ccccc1 (stereo not drawn) ?
PLC-beta3 inh: 4.0; PLC-gamma1 inh: 10.8*; GC-A act: 4.3; GC-B act: 2.3; PLCg1 ctr: -3.3; PLCbeta3 conf: -0.2

How did Oc1ccc(C=Nc2ccc3ncccc3c2)c(O)c1 do in these assays?
Rce1 inhib: inactive; PfM18AAP inh: 15.6

How did CC1(C)CC(=O)C=C(c2ccc(Oc3ccccc3)cc2)C1 do in these assays?
PLC-beta3 inh: 1.5; PLC-gamma1 inh: 10.4*; GC-A act: 4.0; GC-B act: 1.2; PLCg1 ctr: -1.5; PLCbeta3 conf: -1.6

Results for O=C(N/N=C/c1cccnc1)c1ccc(O)cc1 ?
Rce1 inhib: inactive; PLC-beta3 inh: -1.9; PLC-gamma1 inh: 4.0; PfM18AAP inh: 0.2; GC-A act: -0.7; GC-B act: 0.0

What do the screens show for `CCOC(=O)[C@]12CCCCC/C=C\1N(CCc1ccc(Cl)cc1)C(=O)[C@H]2CC(=O)NCCCN1CCCC1=O`?
PLC-beta3 inh: 1.0; PLC-gamma1 inh: -0.1; GC-A act: -0.6; GC-B act: 0.0

What do the screens show for `CC(=O)CC[C@@H]1CC[C@]2(CCCN(C(=O)c3ccc4ccccc4n3)C2)O1`?
PLC-beta3 inh: 3.7; PLC-gamma1 inh: 3.2; GC-A act: 0.0; GC-B act: -3.4

How did Cc1ccc(NC(=S)NCc2ccccc2)cc1S(=O)(=O)N1CCCCC1 do in these assays?
Rce1 inhib: inactive; PLC-beta3 inh: 9.2; PLC-gamma1 inh: 13.9*; PfM18AAP inh: 2.5; GC-A act: -4.1; GC-B act: 5.5; PLCg1 ctr: 5.2; PLCbeta3 conf: 7.7

What do the screens show for `O=C(Nc1ccccc1C(F)(F)F)OCCCN1CCC2(CCC(c3ccccc3)CC2)C1=O` (stereo not drawn)?
PLC-beta3 inh: -6.7; PLC-gamma1 inh: 4.1; GC-A act: -1.1; GC-B act: 2.1

How did Nc1[nH]c(=O)nc2snnc12 do in these assays?
PLC-beta3 inh: 10.0; PLC-gamma1 inh: 9.6*; GC-A act: -0.2; GC-B act: 6.6; PLCg1 ctr: -4.2; PLCbeta3 conf: -4.1

Results for O=C(O)c1ccc(/C=N/NC(=O)C(O)(c2ccccc2)c2ccccc2)cc1 ?
Rce1 inhib: inactive; PLC-beta3 inh: -5.0; PLC-gamma1 inh: 0.2; PfM18AAP inh: -7.5; GC-A act: 2.6; GC-B act: 9.3

Results for CCOC(=O)c1cccc(NC(=O)CN(C)S(=O)(=O)c2cc3ccccc3s2)c1 ?
PLC-beta3 inh: 0.7; PLC-gamma1 inh: 0.1; GC-A act: 0.1; GC-B act: 5.1

Results for COc1cc(C=C2C(=O)C=CC2=O)ccc1O ?
PLC-beta3 inh: 15.6*; PLC-gamma1 inh: 30.4*; GC-A act: 27.7; GC-B act: 21.2; PLCg1 ctr: 0.3; PLCbeta3 conf: 1.5

Results for COc1ccc(NC(=O)NNC(=O)c2ccc(-c3ccccc3)cc2)c(OC)c1 ?
Rce1 inhib: inactive; PLC-beta3 inh: -11.7; PLC-gamma1 inh: -3.1; PfM18AAP inh: -7.2; GC-A act: 0.8; GC-B act: -4.5

How did COc1cccc(C(=O)N(CN2CCCC2=O)c2cccc(Cl)c2)c1 do in these assays?
Rce1 inhib: inactive; PLC-beta3 inh: 5.8; PLC-gamma1 inh: 11.0*; PfM18AAP inh: -2.0; GC-A act: -2.9; GC-B act: -3.2; PLCg1 ctr: -1.7; PLCbeta3 conf: 0.0

What do the screens show for `COC(=O)c1cc2c(c3c4ccccc4n(S(=O)(=O)c4cccc(C)c4)c13)C(=O)N(C)C2`?
PLC-beta3 inh: -16.8; PLC-gamma1 inh: -13.2; GC-A act: -7.3; GC-B act: -8.8

How did CC1=NN(c2ccccc2)C(=O)/C1=C\c1cn(-c2ccccc2)nc1C do in these assays?
Rce1 inhib: inactive; PLC-beta3 inh: -2.1; PLC-gamma1 inh: -1.7; PfM18AAP inh: -2.0; GC-A act: -5.0; GC-B act: -0.6

How did CCCCC(=O)N1CCC(NS(=O)(=O)c2ccc3c(c2)CCN3C(C)=O)CC1 do in these assays?
PLC-beta3 inh: 0.0; PLC-gamma1 inh: 7.0; GC-A act: -0.7; GC-B act: 11.4

Screening data from PubChem.
